According to PubChem BioAssay (Tox21):
Several values for one entry are separate records, joined by “and”; a condition that tells them apart may be missing. Equal values may be shown once. Records with an inconclusive call do not appear. Where a call stands in place of a potency, no number is given. The source holds several records for some structures; these can differ, active in one and inactive in another. Activity calls are given as the source filed them. Calls follow the shape of the dose curve; as a rule, active = well fitted curve in the direction sought with a large enough effect in the repeat runs; inconclusive = weak or mixed curves; inactive = no such curve, though single readings can be large; an effect the other way counts as inactive or inconclusive.

Assays:
[1] = Human pregnane X receptor (PXR) small molecule agonists, qHTS cell viability counter screen (AID 1346977); also: nearly all actives have a fitted effect of over 50% in size; also: potency is read from the fitted curve at half-maximal effect
In short: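 PXR-Luc HepG2 cells in medium with 5% charcoal-stripped FBS were pre-incubated 5hr, then exposed to compounds for 24hr at 37C. Viability was read in the same wells by CellTiter-Fluor fluorescence, reagent added after 23hr with a 1hr incubation.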

[2] = Caspase-3/7 induction in HepG2 cells by small molecules, qHTS assay (AID 1346978); also: nearly all actives have a fitted effect of over 15% in size; also: potency is read from the fitted curve at half-maximal effect
In short: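 Wild-type HepG2 cells, 2,000/well, settled 5 hr at 37 C and 5% CO2, then compound-treated for 17 hr; caspase-3/7 activity read by luminescent Caspase-Glo 3/7 after 30 min at room temperature.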

[3] = Caspase-3/7 induction in CHO-K1 cells by small molecules, qHTS cell viability counter screen (AID 1346979); also: nearly all actives have a fitted effect of over 35% in size; also: potency is read from the fitted curve at half-maximal effect
In short: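 Wild-type CHO-K1 cells were seeded at 1,500 per well, rested 5hr at 37 C, then exposed to compounds in DMSO. After 16hr, CellTiter-Fluor reagent was added and fluorescence read 1hr later as the viability measure.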

[4] = Caspase-3/7 induction in CHO-K1 cells by small molecules, qHTS assay (AID 1346980); also: nearly all actives have a fitted effect of over 15% in size; also: potency is read from the fitted curve at half-maximal effect
In short: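 Wild-type CHO-K1 cells exposed to compounds for 17hr at 37 C, 5% CO2. Caspase-3/7 activity then measured by Caspase-Glo 3/7 luminescence after 30min at room temperature.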

[5] = Caspase-3/7 induction in HepG2 cells by small molecules, qHTS cell viability counter screen (AID 1346981); also: nearly all actives have a fitted effect of over 30% in size; also: potency is read from the fitted curve at half-maximal effect
In short: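 Wild-type HepG2 cells (2,000/well) were allowed to settle for 5 hr at 37 C, 5% CO2, then dosed with compounds in DMSO by pin transfer. After 16 hr at 37 C, CellTiter-Fluor was added and fluorescence read 1 hr later.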

[6] = biological target: Nuclear receptor subfamily 1 group I member 2 (Homo sapiens) (UniProt O75469); experiment: Human pregnane X receptor (PXR) small molecule agonists, qHTS assay (AID 1346982); also: nearly all actives have a fitted effect of over 35% in size; also: potency is read from the fitted curve at half-maximal effect
In short: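 PXR-Luc HepG2 cells (CYP3A4 promoter-driven luciferase) were seeded in medium with 5% charcoal-stripped FBS, left 5 hr at 37 C, then exposed to compounds in DMSO for 24 hr. Luminescence was read after ONE-Glo addition.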

[7] = biological target: Cytochrome P450 2D6 (Homo sapiens) (UniProt P10635); experiment: Cytochrome P450 Family 2 Subfamily D Member 6 (CYP2D6) small molecule antagonists: luciferase reporter qHTS assay (AID 1671196); also: nearly all actives have a fitted effect of over 50% in size; also: potency is read from the fitted curve at half-maximal effect
In short: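 CYP2D6 enzyme–substrate mix was held with compound for 10 min at room temperature, then NADPH regeneration solution was added and the reaction ran 1 h at room temperature. Luciferin product was detected by luminescence after 20 min with detection reagent.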

[8] = biological target: Cytochrome P450 2C19 (Homo sapiens) (UniProt P33261); experiment: Cytochrome P450 Family 2 Subfamily C Member 19 (CYP2C19) small molecule antagonists: luciferase reporter qHTS assay (AID 1671197); also: nearly all actives have a fitted effect of over 65% in size; also: potency is read from the fitted curve at half-maximal effect
In short: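 Light output is proportional to CYP2C19 activity: proluciferin substrate is converted to luciferin, then detected by a luciferin detection reagent that also stops the 1 h, 37C NADPH-driven reaction. Ketoconazole serves as positive control.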

[9] = biological target: Cytochrome P450 2C9 (Homo sapiens) (UniProt P11712); experiment: Cytochrome P450 Family 2 Subfamily C Member 9 (CYP2C9) small molecule antagonists: luciferase reporter qHTS assay (AID 1671198); also: nearly all actives have a fitted effect of over 50% in size; also: potency is read from the fitted curve at half-maximal effect
In short: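 P450-Glo proluciferin substrate with CYP2C9 enzyme; 10 min RT preincubation, then NADPH regeneration 1 h at 37C; luciferin detection reagent 20 min RT, luminescence in relative luminescence units.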

[10] = biological target: Cytochrome P450 1A2 (Homo sapiens) (UniProt P05177); experiment: Cytochrome P450 Family 1 Subfamily A Member 2 (CYP1A2) small molecule antagonists: luciferase reporter qHTS assay (AID 1671199); also: nearly all actives have a fitted effect of over 50% in size; also: potency is read from the fitted curve at half-maximal effect
In short: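 Human CYP1A2 activity measured with a P450-Glo proluciferin substrate; compounds in DMSO preincubated 10 min at room temperature with enzyme-substrate mix, then NADPH regeneration system added for 1 h. Luciferin detection reagent, 20 min, luminescence read.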

[11] = biological target: Voltage-gated inwardly rectifying potassium channel KCNH2 (Homo sapiens) (UniProt Q12809); experiment: Human Ether-a-go-go-Related Gene (hERG) channel small molecule antagonists: fluorescence cell-based qHTS assay (AID 1671200)
In short: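 U2OS cells expressing the channel were plated at 1000 cells/well, incubated overnight at 37 C, then loaded with FluxOR II thallium-sensitive dye for 1 h at room temperature in the dark, with a further 10 min at room temperature before stimulation.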

[12] = biological target: Cytochrome P450 3A4 (Homo sapiens) (UniProt P08684); experiment: Cytochrome P450 Family 3 Subfamily A Member 4 (CYP3A4) small molecule antagonists: luciferase reporter qHTS assay (AID 1671201); also: nearly all actives have a fitted effect of over 50% in size; also: potency is read from the fitted curve at half-maximal effect
In short: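 P450-Glo CYP3A4 system with proluciferin substrate; compounds preincubated 10 min RT with enzyme-substrate mix, then NADPH regeneration added for 1 h RT. Detection reagent 20 min, luminescence read as relative luminescence units.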

[13] = biological target: Nuclear receptor subfamily 1 group I member 2 (Rattus norvegicus) (UniProt Q9R1A7); experiment: Rat pregnane X receptor (rPXR) activation by small molecules, qHTS assay (AID 1346983); conditions: rPXR luciferase reporter cells, One-Glo luminescence, 24 h; stronger effect = higher value; also: nearly all actives have a fitted effect of over 20% in size
In short: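 Cell-based rPXR activation assay: rPXR cells, 2,000 per well, rested 5hr at 37 C, then exposed to compounds in DMSO for 24 hr at 37 C. Luciferase activity read by One-Glo luminescence after 30 min at room temperature.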

[14] = biological target: Nuclear receptor subfamily 1 group I member 2 (Homo sapiens) (UniProt O75469); experiment: CYP3A4 induction through human pregnane X receptor (PXR) by small molecules, qHTS assay (AID 1346984); also: nearly all actives have a fitted effect of over 40% in size
In short: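 DPX-2 cells (HepG2 co-transfected with PXR and CYP3A4 promoter-luciferase) treated with compounds 24 h at 37C; luciferin-IPA CYP3A4 substrate 3uM final added for 3 h, then One-Glo; luminescence read. qHTS format.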

[15] = biological target: Nuclear receptor subfamily 1 group I member 2 (Homo sapiens) (UniProt O75469); experiment: Human pregnane X receptor (PXR) activation by small molecules, qHTS assay (AID 1346985); also: nearly all actives have a fitted effect of over 40% in size; also: potency is read from the fitted curve at half-maximal effect
In short: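 DPX-2 cells (HepG2 co-transfected with a PXR response element and a CYP3A4-promoter luciferase construct) were seeded at 2,000 per well, rested 5 hr at 37C, then exposed to DMSO-dissolved compounds for 24 hr. Activation was read as luciferase luminescence.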

Cytochrome P450 1A2 (Homo sapiens), sequence (P05177 whole entry, looked up): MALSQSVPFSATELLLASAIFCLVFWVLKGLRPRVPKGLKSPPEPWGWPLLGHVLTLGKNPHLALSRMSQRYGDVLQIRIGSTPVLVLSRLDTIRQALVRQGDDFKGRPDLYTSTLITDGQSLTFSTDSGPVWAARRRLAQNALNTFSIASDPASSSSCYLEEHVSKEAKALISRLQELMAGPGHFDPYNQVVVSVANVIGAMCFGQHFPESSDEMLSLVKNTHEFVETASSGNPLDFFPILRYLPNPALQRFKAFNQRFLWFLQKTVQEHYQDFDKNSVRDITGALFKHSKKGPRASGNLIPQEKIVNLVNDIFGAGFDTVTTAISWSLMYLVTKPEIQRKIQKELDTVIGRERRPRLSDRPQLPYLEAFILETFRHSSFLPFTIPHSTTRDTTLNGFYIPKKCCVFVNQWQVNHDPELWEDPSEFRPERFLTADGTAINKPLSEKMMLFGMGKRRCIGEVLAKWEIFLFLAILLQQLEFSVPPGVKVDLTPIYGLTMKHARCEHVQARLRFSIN
Cytochrome P450 2C19 (Homo sapiens), sequence (P33261 whole entry, looked up): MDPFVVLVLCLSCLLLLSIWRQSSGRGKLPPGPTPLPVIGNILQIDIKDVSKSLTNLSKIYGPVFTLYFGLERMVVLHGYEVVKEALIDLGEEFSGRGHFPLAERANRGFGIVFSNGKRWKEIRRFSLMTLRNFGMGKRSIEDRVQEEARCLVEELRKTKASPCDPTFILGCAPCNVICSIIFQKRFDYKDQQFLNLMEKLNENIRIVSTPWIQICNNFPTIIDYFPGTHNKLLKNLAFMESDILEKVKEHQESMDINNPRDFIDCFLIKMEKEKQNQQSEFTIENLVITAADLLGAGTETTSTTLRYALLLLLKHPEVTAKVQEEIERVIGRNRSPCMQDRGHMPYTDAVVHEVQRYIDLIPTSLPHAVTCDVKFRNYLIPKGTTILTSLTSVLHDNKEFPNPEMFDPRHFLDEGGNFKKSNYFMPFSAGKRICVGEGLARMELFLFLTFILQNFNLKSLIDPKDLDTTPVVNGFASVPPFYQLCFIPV
Nuclear receptor subfamily 1 group I member 2 (Homo sapiens), sequence (O75469 whole entry, looked up): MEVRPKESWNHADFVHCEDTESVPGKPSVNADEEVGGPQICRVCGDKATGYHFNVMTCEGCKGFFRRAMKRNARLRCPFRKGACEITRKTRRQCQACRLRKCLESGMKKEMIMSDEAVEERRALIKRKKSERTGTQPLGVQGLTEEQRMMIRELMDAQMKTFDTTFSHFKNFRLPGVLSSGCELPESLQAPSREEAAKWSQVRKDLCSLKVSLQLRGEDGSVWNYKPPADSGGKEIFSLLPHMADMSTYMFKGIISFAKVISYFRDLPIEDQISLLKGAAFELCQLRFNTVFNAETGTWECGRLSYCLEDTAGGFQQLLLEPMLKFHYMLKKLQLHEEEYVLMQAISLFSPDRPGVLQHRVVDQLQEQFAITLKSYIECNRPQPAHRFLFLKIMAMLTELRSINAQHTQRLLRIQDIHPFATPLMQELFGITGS
Cytochrome P450 2C9 (Homo sapiens), sequence (P11712 whole entry, looked up): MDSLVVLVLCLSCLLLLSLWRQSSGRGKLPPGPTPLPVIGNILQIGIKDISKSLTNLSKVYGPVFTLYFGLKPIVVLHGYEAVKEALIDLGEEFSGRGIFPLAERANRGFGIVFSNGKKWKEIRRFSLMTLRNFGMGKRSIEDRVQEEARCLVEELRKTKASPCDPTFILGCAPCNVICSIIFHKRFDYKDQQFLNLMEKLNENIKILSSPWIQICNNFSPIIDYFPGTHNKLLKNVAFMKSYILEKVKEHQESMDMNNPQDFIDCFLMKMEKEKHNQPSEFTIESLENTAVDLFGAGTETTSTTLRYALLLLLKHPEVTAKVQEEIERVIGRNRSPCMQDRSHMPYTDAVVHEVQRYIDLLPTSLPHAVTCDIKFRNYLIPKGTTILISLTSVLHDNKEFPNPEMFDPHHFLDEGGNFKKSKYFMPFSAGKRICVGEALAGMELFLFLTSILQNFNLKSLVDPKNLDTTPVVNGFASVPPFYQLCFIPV
Cytochrome P450 2D6 (Homo sapiens), sequence (P10635 whole entry, looked up): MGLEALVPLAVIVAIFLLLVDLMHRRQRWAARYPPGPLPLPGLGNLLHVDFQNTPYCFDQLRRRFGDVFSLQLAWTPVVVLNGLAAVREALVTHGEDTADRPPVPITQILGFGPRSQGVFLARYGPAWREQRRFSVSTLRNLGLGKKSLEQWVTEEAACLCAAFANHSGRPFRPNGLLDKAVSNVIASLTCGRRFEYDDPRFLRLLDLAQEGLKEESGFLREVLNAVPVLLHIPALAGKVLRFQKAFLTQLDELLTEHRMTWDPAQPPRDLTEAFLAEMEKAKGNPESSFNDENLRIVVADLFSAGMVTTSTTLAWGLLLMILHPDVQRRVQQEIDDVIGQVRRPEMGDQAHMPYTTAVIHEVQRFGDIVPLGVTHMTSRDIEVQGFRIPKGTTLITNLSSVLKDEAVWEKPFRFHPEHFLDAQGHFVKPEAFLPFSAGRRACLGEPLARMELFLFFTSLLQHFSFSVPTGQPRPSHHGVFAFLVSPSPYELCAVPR
Voltage-gated inwardly rectifying potassium channel KCNH2 (Homo sapiens), sequence (Q12809 whole entry, looked up): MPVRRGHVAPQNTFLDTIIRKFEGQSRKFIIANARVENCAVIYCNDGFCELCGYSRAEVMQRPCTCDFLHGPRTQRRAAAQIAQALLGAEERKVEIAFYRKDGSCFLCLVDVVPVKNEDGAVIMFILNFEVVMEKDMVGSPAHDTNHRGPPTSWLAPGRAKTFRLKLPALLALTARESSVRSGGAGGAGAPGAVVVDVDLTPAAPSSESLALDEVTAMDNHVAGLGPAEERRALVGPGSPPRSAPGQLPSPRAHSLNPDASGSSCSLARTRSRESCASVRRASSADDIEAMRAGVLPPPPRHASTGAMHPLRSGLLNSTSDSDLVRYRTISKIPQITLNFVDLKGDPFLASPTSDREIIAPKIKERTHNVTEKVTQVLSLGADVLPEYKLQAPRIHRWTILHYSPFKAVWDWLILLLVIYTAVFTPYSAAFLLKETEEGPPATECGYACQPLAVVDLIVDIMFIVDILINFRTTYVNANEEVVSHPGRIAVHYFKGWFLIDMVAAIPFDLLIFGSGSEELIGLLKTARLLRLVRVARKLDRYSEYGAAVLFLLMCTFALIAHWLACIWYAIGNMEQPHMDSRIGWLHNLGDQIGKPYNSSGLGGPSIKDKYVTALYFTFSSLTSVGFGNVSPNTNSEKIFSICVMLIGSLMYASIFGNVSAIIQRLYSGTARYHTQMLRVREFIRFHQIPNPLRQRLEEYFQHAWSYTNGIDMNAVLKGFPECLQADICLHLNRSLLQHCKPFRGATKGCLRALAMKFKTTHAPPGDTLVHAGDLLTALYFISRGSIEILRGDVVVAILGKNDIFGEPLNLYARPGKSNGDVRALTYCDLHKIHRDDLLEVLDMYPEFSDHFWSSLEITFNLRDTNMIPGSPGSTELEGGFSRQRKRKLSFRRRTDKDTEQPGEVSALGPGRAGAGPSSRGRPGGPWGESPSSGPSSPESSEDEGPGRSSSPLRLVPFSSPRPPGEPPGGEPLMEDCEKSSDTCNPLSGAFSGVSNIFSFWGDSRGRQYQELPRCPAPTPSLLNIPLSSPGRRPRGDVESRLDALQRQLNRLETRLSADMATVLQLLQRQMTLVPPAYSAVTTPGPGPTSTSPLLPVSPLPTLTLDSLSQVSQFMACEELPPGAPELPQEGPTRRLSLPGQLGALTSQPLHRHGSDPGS
Cytochrome P450 3A4 (Homo sapiens), sequence (P08684 whole entry, looked up): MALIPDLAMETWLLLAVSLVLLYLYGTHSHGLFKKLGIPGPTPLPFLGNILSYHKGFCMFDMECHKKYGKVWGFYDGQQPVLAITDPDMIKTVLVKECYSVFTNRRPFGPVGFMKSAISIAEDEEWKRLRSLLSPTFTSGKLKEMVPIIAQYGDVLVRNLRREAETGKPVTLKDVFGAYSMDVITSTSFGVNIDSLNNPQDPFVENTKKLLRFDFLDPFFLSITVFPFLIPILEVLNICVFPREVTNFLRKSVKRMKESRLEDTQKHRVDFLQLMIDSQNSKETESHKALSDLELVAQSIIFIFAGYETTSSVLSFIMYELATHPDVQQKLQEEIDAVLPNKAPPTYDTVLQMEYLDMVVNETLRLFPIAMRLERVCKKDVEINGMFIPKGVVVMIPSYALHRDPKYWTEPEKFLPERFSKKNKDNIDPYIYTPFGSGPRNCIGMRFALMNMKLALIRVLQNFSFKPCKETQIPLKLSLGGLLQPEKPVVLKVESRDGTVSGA
Nuclear receptor subfamily 1 group I member 2 (Rattus norvegicus), sequence (Q9R1A7 whole entry, looked up): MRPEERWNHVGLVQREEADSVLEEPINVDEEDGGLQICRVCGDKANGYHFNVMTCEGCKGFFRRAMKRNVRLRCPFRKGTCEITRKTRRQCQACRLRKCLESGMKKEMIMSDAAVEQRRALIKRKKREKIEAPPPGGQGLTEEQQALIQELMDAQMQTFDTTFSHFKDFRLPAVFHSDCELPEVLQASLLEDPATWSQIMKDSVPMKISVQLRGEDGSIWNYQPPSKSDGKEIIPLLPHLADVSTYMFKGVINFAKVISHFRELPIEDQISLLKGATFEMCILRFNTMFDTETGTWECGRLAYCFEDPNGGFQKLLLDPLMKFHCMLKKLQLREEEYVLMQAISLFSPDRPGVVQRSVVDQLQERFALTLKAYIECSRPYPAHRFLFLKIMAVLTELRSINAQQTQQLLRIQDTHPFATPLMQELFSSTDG

Row | Structure (SMILES) | Potency [1] | Potency [2] | Potency [3] | Potency [4] | Potency [5] | Potency [6] | Potency [7] | Potency [8] | Potency [9] | Potency [10] | Potency [11] | Potency [12] | max activation [13] | Potency [14] | Potency [15]
1 | OCCN1CCNCC1 | inactive | inactive | inactive | inactive | inactive | inactive | inactive | inactive | inactive | inactive | inactive | inactive | – | – | –
2 | CC(=O)N[C@@H](CS)C(=O)O | inactive | inactive | inactive | inactive | inactive | inactive | inactive | 56.3 µM (active) and inactive | inactive | inactive | inactive | inactive | -0.291% (inactive) | inactive | inactive
3 | NC(=Nc1ccccc1)Nc1ccccc1 | 4.86 µM (active) | inactive | inactive | inactive | 20.5 µM (active) | 3.86 µM (active) and 11.9 µM (active) | 212 nM (active) and 617 nM (active) | 39.9 µM (active) and inactive | 89.4 µM (active) and inactive | 50.2 µM (active) and inactive | – | inactive | -2.33% (inactive) | inactive | inactive
4 | Cc1ccnc2c1NC(=O)c1cccnc1N2C1CC1 | inactive | inactive | inactive | inactive | inactive | inactive | 7.4 µM (active) and inactive | inactive | inactive | 33 µM (active) and inactive | inactive | inactive | -1.62% (inactive) | inactive | inactive
5 | CCOc1ccccc1C(N)=O | inactive | inactive | inactive | inactive | inactive | inactive | inactive | 20 µM (active) and inactive | inactive | 31.8 µM (active) and 17.4 µM (active) | inactive | inactive | -0.87% (inactive) | inactive | inactive
6 | COC(=O)/C=C/c1ccccc1 | inactive | inactive | inactive | inactive | inactive | inactive | 35.6 µM (active) and inactive | inactive | inactive | 15.9 µM (active) and 28.3 µM (active) | inactive | inactive | – | – | –
7 | [Cl][In]([Cl])[Cl] | inactive | inactive | inactive | inactive | inactive | inactive | inactive | inactive and 35.6 µM (active) | inactive | 37.7 µM (active) | inactive | inactive | -5.91% (inactive) | inactive | inactive
8 | Cc1cc(C(C)(C)C)c(O)c(C(C)(C)C)c1 | inactive | inactive | inactive | inactive | inactive | inactive | inactive | inactive | 35.7 µM (active) and inactive | inactive | inactive | inactive | – | – | –
9 | Cc1cc(C2(c3cc(C)c(O)cc3C)OS(=O)(=O)c3ccccc32)c(C)cc1O | 35.5 µM (active) and 13.7 µM (active) | inactive | 30.6 µM (active) and 13.7 µM (active) | inactive | 30.6 µM (active) and 19.3 µM (active) | 61.1 µM (active) and inactive | 39.9 µM (active) | 7.97 µM (active) and 17.8 µM (active) | 5.03 µM (active) and 7.96 µM (active) | 31.7 µM (active) | inactive | 2 µM (active) and 2.52 µM (active) | – | – | –
10 | O=S(=O)(O)c1ccc2nc(-c3ccccc3)[nH]c2c1 | inactive | inactive | inactive | inactive | inactive | inactive | 21.4 µM (active) and 13.8 µM (active) | 17 µM (active) and 9.77 µM (active) | 33.9 µM (active) and 19.5 µM (active) | 26.9 µM (active) and 19.5 µM (active) | inactive | – | -3.42% (inactive) | inactive | inactive
11 | COc1ccc(CCN2CCC(Nc3nc4ccccc4n3Cc3ccc(F)cc3)CC2)cc1 | 3.94 µM (active) and 13.3 µM (active) | 7.86 µM (active) | 7.86 µM (active) and 23.7 µM (active) | 11.1 µM (active) | 8.82 µM (active) and 29.8 µM (active) | – | – | – | – | – | – | – | – | – | –
12 | NNCCc1ccccc1 | inactive | inactive | inactive | inactive | inactive | 27.4 µM (active) and 26.6 µM (active) | 2.25 µM (active) and 12.3 µM (active) | 6.35 µM (active) and 13.8 µM (active) | 25.3 µM (active) and 17.4 µM (active) | 11.3 µM (active) and 17.4 µM (active) | inactive | – | – | inactive | 12.6 µM (active)
13 | CC1COC(=O)O1 (stereo not given) | inactive | inactive | inactive | inactive | inactive | inactive | inactive | inactive | inactive | inactive | inactive | inactive | – | – | –
14 | O=C(OCc1ccccc1)c1ccc(O)cc1 | inactive | inactive | inactive | inactive | inactive | inactive | – | – | – | – | inactive | – | 0.826% (inactive) | – | inactive
